Only a selection was taken, and hits are over-represented in it overall.
AmpC inh no detg – inhibitors of E. coli AmpC beta-lactamase without detergent; P00811; AmpC nitrocefin hydrolysis, absorbance 480 nm, 0.0001% Triton; Potency, µM (doses to about 57.1 µM), without a hit: at the highest dose activity change, negative = inhibition, hits mostly inhibitors; hit rate 0.52% among 330,000; AID 485341;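 note: potency is the fitted concentration of half-maximal effect; plate controls were no compound for no effect and no enzyme for full effect; nearly all actives have a fitted effect of over 20% in size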
Target sequence (P00811 whole entry, looked up): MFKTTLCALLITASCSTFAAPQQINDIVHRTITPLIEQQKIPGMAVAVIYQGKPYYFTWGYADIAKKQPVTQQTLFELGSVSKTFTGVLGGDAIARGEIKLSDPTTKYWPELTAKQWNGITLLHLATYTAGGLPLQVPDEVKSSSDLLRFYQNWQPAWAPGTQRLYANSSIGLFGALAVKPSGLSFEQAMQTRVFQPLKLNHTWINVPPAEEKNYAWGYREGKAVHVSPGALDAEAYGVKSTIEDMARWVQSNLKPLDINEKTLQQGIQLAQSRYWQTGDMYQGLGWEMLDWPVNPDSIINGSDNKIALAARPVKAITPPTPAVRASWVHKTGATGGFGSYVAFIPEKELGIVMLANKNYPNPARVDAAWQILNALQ
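20 mM phosphate pH 7.0 + 0.01% (detergent screen) or 0.0001% Triton X-100; 5.3 nM AmpC reagent; cpd preinc 15 min RT; nitrocefin (800 uM stock) to start; A480 q20 s × 4 min; Activity was normalised to no-enzyme and no-compound control wells.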
SARS PLpro yeast – blocks SARS-CoV papain-like protease in a yeast assay; S. cerevisiae expressing SARS-CoV PLpro, growth rescue; Potency, µM (top dose mostly 32.9 µM), inactives show at the top dose activity, positive = growth rescue, actives largely listed as activators; hit rate 0.19% among 330,000; AID 485353; calls by dose curve; note: potency is the fitted concentration of half-maximal effect; 0% is about no effect; nearly all actives have a fitted effect of over 55% in size
Shiga inhibitor – inhibitors of Shiga toxin in Vero cells; inhibition, % at 38.7 µM; AID 2315; Vero cells, Shiga toxin protein synthesis inhibition reporter; hit rate 9.2% among 290,000; in the data active = inhibition mostly above about 28%, no sharp cut-off; inactive = mostly below about 43%; note: 0% is about no effect
AMA1 RON2 block – AMA1-RON2 (P. falciparum) interaction inhibition. AlphaScreen AMA1-biotinylated RON2 peptide binding. Potency, µM (titrated, usually from 58.2 µM), for the others: at the top dose activity change, negative = inhibition, hits mostly inhibitors. hit rate 0.2% among 360,000. AID 720542;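 note: potency is the fitted concentration of half-maximal effect; 0% = vehicle wells and -100% = peptide control; nearly all actives have a fitted effect of over 45% in size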
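AMA1 (3D7) with his tag at 25 nM final met compounds first, then biotinylated RON2 peptide at 25 nM; detection used donor plus acceptor beads, 10 µg/mL apiece, read by AlphaScreen after 30 min at room temperature.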
AmpC detergent – AmpC beta-lactamase inhibition with detergent present; P00811; AmpC hydrolysis of nitrocefin, absorbance 480 nm, 0.01% Triton; Potency, µM (series often up to 114 µM), for the others: at the top dose activity change, negative = inhibition, actives largely listed as inhibitors; hit rate 0.041% among 370,000;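 note: potency is the fitted concentration of half-maximal effect; 0% = no-compound wells and -100% = no-enzyme wells; nearly all actives have a fitted effect of over 25% in size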
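20 mM phosphate pH 7.0 + 0.01% (detergent screen) or 0.0001% Triton X-100; 5.3 nM AmpC reagent; cpd preinc 15 min RT; nitrocefin (800 uM stock) to start; A480 q20 s × 4 min; Activity was normalised to no-enzyme and no-compound control wells.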
CHX counter – counter-screen for Shiga toxin inhibitors: cycloheximide protein synthesis inhibition; cell reporter, cycloheximide protein synthesis inhibition counterscreen; max response, %; hit rate 12% among 300,000; in the data active = max response mostly above about 13%, no sharp cut-off; inactive = mostly below about 14%; note: read at 38.3 µM for the half of the compounds with a filed dose; 0% is about no effect
Numbers without * were called inactive; u = inconclusive; x = no result shown. Unless noted, calls come from the whole dose curve; as a rule, active = well fitted curve in the direction sought with a large enough effect; inconclusive = small, poorly fitted or top-dose-only effect, or another doubt; inactive = no such curve, though single readings can be large; an effect the other way counts as inactive or inconclusive.

SMILES | AmpC inh no detg | SARS PLpro yeast | Shiga inhibitor | AMA1 RON2 block | AmpC detergent | CHX counter
Cn1cc(Br)c(C(=O)Nc2ccc3c(C(F)(F)F)cc(=O)oc3c2)n1 | -1% | 2% | 11 | 6% | u | 1
O=C(c1cccs1)c1sccc1Cc1ccccc1 | x | x | x | 75% | x | x
CC1=C(C)/C(=N/OC(=O)c2cccc([N+](=O)[O-])c2)C=CC1=O | -13% | -27% | 90* | 0% | u | 56*
C/C(Cn1nc([N+](=O)[O-])cc1C)=N\NC(=O)c1ccc(O)cc1O | -41% | -7% | 39 | -1% | u | 30*
COc1ccccc1NC(=S)NC(=O)CCc1ccccc1 | -47% | 7% | 10 | 25% | 3% | 11
COc1ccccc1/C=N/Nc1nccnc1Cl | -3% | 1% | 66* | 5% | -15% | 35*
O=C1NC[C@H](CCCCN2C[C@H](Cc3ccccc3)N(CC3CCCCC3)C(=O)C2=O)N(CCc2ccccc2)C1=O | x | x | x | 2% | x | x
CCN(C(=O)c1cc2cc3ccc(C)cc3nc2o1)c1ccc(OC)cc1 | 17% | -14% | 37* | -10% | 3% | 36*
CC(=O)Nc1ccc(NC2=C(Cl)C(=O)c3ccccc3C2=O)cc1 | -20% | 1% | 39 | -1% | 17% | 18
O=[N+]([O-])c1cccc(-c2noc(-c3ccco3)n2)c1 | -3% | 2% | 63* | 0% | -3% | 28*
Nc1nc(COc2ccc3ccccc3c2)cs1 | x | x | 116* | -3% | 0% | 60*
O=C(Nc1cccc(C(=O)N2CCCCC2)c1)c1ccc(Cl)cc1 | -14% | -7% | 16 | -1% | 0% | 29*
Cc1cc(N2C(=O)C(O)=C(C(=O)c3cc4ccccc4o3)C2c2ccc(Br)cc2)no1 (centres undefined) | u | 2% | 23 | 13% | 6% | 42*
CCOc1ccc(/C=N/Nc2nc(C)cs2)c(O)c1 | -26% | 1% | 58* | 63% | -13% | 49*
CCCNC(=O)c1ccc2c(=O)c(O)c(-c3ccc(F)cc3)[nH]c2c1 | -46% | 13µM* | -4 | 123% | 3% | -1
O=[N+]([O-])c1ccc(-c2nnc(S)n2-c2ccccc2)cc1 | -11% | -3% | x | x | -5% | 28*
CCN(CC)c1ccc(C(=O)NN)cc1 | -11% | -3% | -4 | 21% | 0% | 2
CCN(CC)C(=O)Oc1ccc(Br)c2ccccc12 | -1% | 15% | -5 | 34% | -9% | 1
O=C(N/N=C/c1ccc(C(F)(F)F)cc1)c1ccc(O)cc1 | -21% | u | 44* | 4% | 1% | 32*
CCOC(=O)C1(CC2CCCCO2)CCN(Cc2cn[nH]c2-c2cccc(F)c2)CC1 (centres undefined) | 29% | 1% | -7 | 13% | 6% | 1
Nc1nnn(CC(=O)N/N=C/c2ccccc2Cl)n1 | -17% | 0% | -6 | 24% | 3% | 1
CCc1cc2c(=O)[nH]c(CC(N)=O)nc2s1 | -11% | 0% | 14 | 0% | -4% | -1
CCc1ccccc1NC(=O)c1ccc(-n2c(C)ccc2C)cc1 | -15% | -3% | -7 | 13% | 2% | -2
CCN(CC)c1ccc(/C=N/N=C(N)N)c(O)c1 | -36% | 0% | -22 | 54% | 5% | -2
COc1ccc(OC(=O)c2cnn(-c3ccccc3)c2C)cc1 | -10% | -21% | 133* | 0% | -1% | 45*
COc1ccccc1NC(=S)Nc1ccccn1 | -24% | u | 13 | 22% | 2% | -1
O=C(O)c1cccc(Cn2c(Cl)c(/C=N/NC(=O)c3ccco3)sc2=O)c1 | -4% | u | 27* | 39% | 1% | 33*

Bioassay records as filed in PubChem BioAssay.
